Our source for the inhibition values is PubChem BioAssay AID602281 (The Scripps Research Institute Molecular Screening Center, 2012).

The campaign covered roughly 360,000 compounds. About 2,900 (0.81%) were called active. Many of the other results were omitted from the sample, so actives are more common in it than they were. Unmarked numbers belong to inactive results.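 How the source made its calls: active means inhibition above the mean inhibition across every tested compound plus 3 SD (cut at about 22% in these data); inactive means the rest.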

What is called inhibition is the change of the read-out against control, counted positive when it falls.

Chain of Perilipin-5 (Homo sapiens) + 1-acylglycerol-3-phosphate O-acyltransferase ABHD5 (Homo sapiens) (Q00G26 whole entry, looked up): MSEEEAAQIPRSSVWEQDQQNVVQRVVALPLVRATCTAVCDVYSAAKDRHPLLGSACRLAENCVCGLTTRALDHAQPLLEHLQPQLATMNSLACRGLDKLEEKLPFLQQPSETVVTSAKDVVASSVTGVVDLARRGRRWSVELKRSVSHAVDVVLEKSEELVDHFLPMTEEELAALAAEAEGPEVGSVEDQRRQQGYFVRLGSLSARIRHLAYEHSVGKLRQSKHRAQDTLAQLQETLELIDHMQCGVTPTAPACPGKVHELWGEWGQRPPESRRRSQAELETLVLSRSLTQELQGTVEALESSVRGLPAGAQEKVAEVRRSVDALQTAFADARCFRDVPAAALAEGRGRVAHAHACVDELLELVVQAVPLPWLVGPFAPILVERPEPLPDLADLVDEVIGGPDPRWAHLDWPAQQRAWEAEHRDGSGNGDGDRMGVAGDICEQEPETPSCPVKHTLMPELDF
Chain of Perilipin-5 (Homo sapiens) + 1-acylglycerol-3-phosphate O-acyltransferase ABHD5 (Homo sapiens) (Q8WTS1 whole entry, looked up): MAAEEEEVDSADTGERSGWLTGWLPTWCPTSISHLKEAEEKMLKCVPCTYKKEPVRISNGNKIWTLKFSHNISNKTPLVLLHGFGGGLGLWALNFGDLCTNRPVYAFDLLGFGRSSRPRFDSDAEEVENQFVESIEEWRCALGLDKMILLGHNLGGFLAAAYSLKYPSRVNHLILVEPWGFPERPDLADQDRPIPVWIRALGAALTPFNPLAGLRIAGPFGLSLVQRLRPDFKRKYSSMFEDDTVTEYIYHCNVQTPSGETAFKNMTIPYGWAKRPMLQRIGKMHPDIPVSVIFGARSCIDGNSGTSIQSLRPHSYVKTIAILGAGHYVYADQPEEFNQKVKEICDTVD

This test addresses Perilipin-5 (Homo sapiens) + 1-acylglycerol-3-phosphate O-acyltransferase ABHD5 (Homo sapiens) (UniProt Q00G26+Q8WTS1). Description: ABHD5-PLIN5 interaction inhibitors, primary screen, cell lysate, split luciferase complementation, luminescence (AID 602281).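 Further: 0% = DMSO only wells and the 100% control is not disclosed.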 As to conditions: Split G. princeps luciferase complementation, 4 h, at 4 µM, active compounds read high.
For `COc1cc(SC)ccc1C(=O)Nc1nc(C)cs1`, the inhibition was -0.45%.

As for `Fc1cccc(Cc2c(-c3ccc(Cl)cc3)nc3ccc(Cl)cn23)c1`, the inhibition was 11.5%. To `COc1ccccc1-n1nnnc1S(=O)(=O)Cc1ccc(Cl)cc1` belongs 27.5% (active); to `Cc1ccc(NC(=O)Cn2c(C)csc2=O)cc1`, 0%. On to `CCC(O)C1CCN(Cc2cn(-c3ccc(OC)cc3)nc2-c2cccc(F)c2)CC1` (stereo not drawn), for which the inhibition is 8.4%. Regarding `Cc1csc(NC(=O)NC2(C(F)(F)F)Oc3ccccc3O2)n1`, the inhibition was 49.8% (active). `O=C(NCCCN1CCOCC1)C1CCCN(S(=O)(=O)N2CCCCC2)C1` (stereo not drawn): the inhibition is -6.18%. Take `Cc1[nH]c2ccccc2c1C(=O)c1cc([C@H](NC(=O)OC(C)(C)C)C(C)C)sc1N`: the inhibition was -16.6%. To `O=C(/C=C/c1ccccc1)c1ccccc1O` belongs 22.9% (active).

Consider `COc1cc(C2/C(=C(\O)c3ccc4c(c3)CC(C)O4)C(=O)C(=O)N2Cc2ccco2)ccc1O` (stereo not drawn), for which the inhibition is 11.1%.

For `CCC(=O)N1CCc2cc(Br)c(S(=O)(=O)NCCN3CCCCC3CC)cc21` (stereo not drawn), the inhibition is 6.34%. To `COc1ccc(-c2cc3n(n2)CCc2nc4ccccc4n2-3)cc1` belongs 5.6%; to `COc1ccc(C2NC(=S)NC3=C2CCc2ccccc23)cc1OC` (stereo not drawn), -20.7%. As for `CC(C=Cc1ccccc1)=NNS(=O)(=O)c1ccc([N+](=O)[O-])cc1`, the inhibition is 1.47%. Regarding `CCOC(=O)C(=Cc1ccccc1)C(=O)c1ccccc1`, the inhibition is 86.5% (active). On to `CC(/C=C/c1ccccc1)=N\NC(=O)C1CC1(C)c1ccccc1` (stereo not drawn), for which the inhibition is -4.04%. Next, `C=CCNC(=O)/C=C/c1ccc(C(C)C)cc1`: -1.9%; `O=C(/C(=C/c1cccc(Cl)c1)c1nc2ccccc2[nH]1)c1ccccc1`: 23.3% (active); `COC(=O)COc1ccc2c(c1C)O/C(=C\c1ccco1)C2=O`: 14.5%. As for `Cn1c2c(c(=O)n(C)c1=O)C(c1cccc(F)c1)C(C#N)=C(N)O2` (stereo not drawn), the inhibition is 12.7%.

On to `O=C(COc1nsnc1N1CCOCC1)Nc1ccccc1Cl`, for which the inhibition is 0.63%.

In the case of `Cc1ccc(C(=O)CSc2nc3ccccc3c(=O)n2N)o1`, the inhibition was -5.64%. As to `Cc1ccc(N(C(=O)c2ccc(CN3CCOCC3)o2)C(C(=O)NCCC(C)C)c2cccs2)c(C)c1` (stereo not drawn), the inhibition is 5.44%. For `CC(=O)N(c1ccc2oc(=O)sc2c1)S(=O)(=O)c1ccc(C)cc1`, the inhibition is 36.7% (active). To `Cc1ccn2cc(-c3nonc3C)cc2c1` belongs -1.69%; to `COc1ccc(C(C(=O)Nc2c(C)cccc2C)N2CCN(c3ccc(C)cc3)CC2)cc1` (stereo not drawn), -0.48%. On to `c1ccc(CC2CCN(c3nc4ccccc4n4cnnc34)CC2)cc1`, for which the inhibition was -9.78%. `Cc1ccc(-c2c3c(=O)n(C)c(=O)n(C)c3cn2-n2cnnc2)cc1`: the inhibition was 22.5% (active).

Turning to `Cc1cccc(C(=O)Nc2ccc(Oc3cnccn3)cc2)c1`, the inhibition is 3.4%. Next, `FC(F)(F)c1cc(-c2ccco2)nc(NCc2ccc(Cl)cc2)n1`: -5.83%; `Cc1cc(O)ccc1-c1cc(C(=O)NCc2cc(C(F)(F)F)cc(C(F)(F)F)c2)[nH]n1`: -13.6%. With `O=C(NC1CCCCCCC1)c1cccs1`, the inhibition is -5.96%.

As for `O=S(=O)(/C=C/c1ccccc1)N1CCNCC1`, the inhibition is -10.8%. In the case of `Cc1noc(C)c1COc1ccccc1C(=O)N(C)CC(=O)Nc1cccc(F)c1`, the inhibition was 8.24%. Turning to `C=CCC[C@H](CCCCC)OC(=O)/C=C/[C@H](O)[C@@H](O)C[C@@H](O)CC=C`, the inhibition is -7.52%. Consider `Cc1cccc(NS(=O)(=O)c2ccc(C)c(C(=O)NCc3cccnc3)c2)c1`, for which the inhibition is 3.74%. On to `O=C(NCc1cccc(Cl)c1)C1=CC=CN2CCS(=O)(=O)N=C12`, for which the inhibition was -4.23%.

For `OCc1ccc(-c2ccccc2)c(-c2ccccc2)c1`, the inhibition was -5.6%. Regarding `O=C(NCC(=O)N(Cc1cccs1)C(C(=O)NC1CCCCC1)c1ccco1)c1cccs1` (stereo not drawn), the inhibition is -12.1%. Regarding `COc1ccc(N/C=C(\C2OC(=O)c3ccccc32)[N+](=O)[O-])cc1` (stereo not drawn), the inhibition is 42.9% (active). Next, `O=C(Nc1ccccc1C(F)(F)F)N1CCCC1c1cccnc1` (stereo not drawn): 11.2%; `Cc1ccccc1/C=C\c1nc(O)c([N+](=O)[O-])c(=O)[nH]1`: 15.6%. To `COC(=O)C[C@H]1C[C@@H]2c3cc(NC(=O)Nc4ccccc4)ccc3O[C@@H]2[C@@H](CO)O1` belongs 3.8%; to `CCCn1c(=O)c2[nH]c(C3CCCC3)nc2n(CCC)c1=O`, 4.3%; to `CCNC(=O)CC1C(=O)N(c2ccc(OC)cc2)C(=S)N1CCc1ccncc1` (stereo not drawn), 2.72%. To `COc1ccccc1C(=O)Nc1nc2nc(-c3ccccc3)cc(=O)n2[nH]1` belongs -1.37%. For the molecule `CCC(C)NC(=O)C1CCC(=O)N1Cc1ccc(C)cc1` (stereo not drawn), the inhibition was 2%. As for `NC(=O)c1ncn([C@@H]2O[C@H](CNCc3cnc(N4CCOCC4)s3)[C@@H](O)[C@H]2O)n1`, the inhibition was -2.34%. `O=c1[nH][nH]c2c1[C@H](c1ccc(Cl)cc1)O[C@H](CCc1ccccc1)C2`: the inhibition was 29.6% (active). Consider `Cc1cccc(C)c1NC(=O)C(c1ccc(C(F)(F)F)cc1)n1c(=O)c(-c2ccco2)nc2ccccc21` (stereo not drawn), for which the inhibition was 74.7% (active). For the molecule `Cc1ccnc(NC(=O)CCC(=O)N(CC(=O)NCc2ccccc2)Cc2ccco2)c1`, the inhibition was 1.15%. Take `CC(=O)N1CSCC1C(=O)O` (stereo not drawn): the inhibition is 3.52%.

`Cc1cc(C)cc(OCC(=O)NCc2cc(C)nc3ccccc23)c1`: the inhibition was 0.84%.

For the molecule `C=CCN(c1ccc(C(N)=O)cc1)S(C)(=O)=O`, the inhibition was 0.17%. Consider `COc1ccc(-n2cc(CNC3CCOCC3)c(-c3cccc(F)c3)n2)cc1`, for which the inhibition was 24.7% (active). For the molecule `Cn1sc(=O)c2cc(S(=O)(=O)NC3CC3)ccc21`, the inhibition is 43.1% (active). On to `OC1CSc2nc3ccccc3n2C1` (stereo not drawn), for which the inhibition was 1.22%. As for `Cc1cc(C)n(CC(O)COc2ccc(C(C)(C)C)cc2)n1` (stereo not drawn), the inhibition is -1.93%. With `CCc1ccc(OC2(C)CCN(CCOc3ccc(C)cc3)C2)cc1` (stereo not drawn), the inhibition is -1.92%. To `CCN(c1ccc2c(c1)OCO2)S(=O)(=O)c1cc(Br)cc2c1N(C(=O)C1CC1)CC2` belongs -5.83%; to `Cc1nc(-c2ccc(Cl)cc2)sc1C(=O)CBr`, 9.2%. For `COC(=O)C[C@H]1C=C[C@H](NC(=O)c2ccc(F)cc2)[C@@H](CO)O1`, the inhibition is 7.9%. As to `Cc1ccc2c(c1)C1CN(C)CCC1N2S(=O)(=O)c1ccc(Oc2ccc([N+](=O)[O-])cc2)cc1` (stereo not drawn), the inhibition is 15.8%. On to `CCc1nnc(NC(=O)c2ccco2)s1`, for which the inhibition is 3.45%.

Regarding `Cc1cccc(-c2ncc(CN3CCC(CO)(CCCc4ccccc4)CC3)cn2)c1`, the inhibition was 12.2%. As for `COc1ccc(NC(=O)C2=C(C)NC(=O)NC2c2ccccc2[N+](=O)[O-])cc1` (stereo not drawn), the inhibition was -1.09%. To `O=C(/C=C/Sc1ncn[nH]1)c1ccc(Cl)cc1` belongs 57.9% (active); to `C(=C\c1ccccc1)/CSc1nnc(-c2cccnc2)n1Cc1ccco1`, 7.27%. With `CCOc1ccc(N(CC(=O)NCCc2ccc(OC)cc2)S(C)(=O)=O)cc1`, the inhibition is -0.93%. Next, `O=[N+]([O-])c1ccc(S(=O)(=O)Nc2cccc(-c3ccc(N4CCCC4)nn3)c2)cc1`: -6.73%; `CC(C)n1cnc2c(NCc3ccccc3)cc(OCC3CCN(C)CC3)cc21`: 52.1% (active); `COc1ccc(C(=O)c2c3ccc([N+](=O)[O-])cc3[n+]([O-])n2CCCN)cc1`: -9.06%. To `c1ccc(-n2cccc2)c(N2CCCCC2)c1` belongs -0.7%. Next, `COC(C/C=C/C(=O)[C@@H](C)OCc1ccccc1)OC`: 24.4% (active).

Consider `CCOc1cc(C(=O)Nc2c(C)ccc3nsnc23)cc(OCC)c1OCC`, for which the inhibition is -10.9%. In the case of `Cn1c2ccccc2c(=O)c2c(=O)n(Cc3ccco3)c(COc3ccccc3)nc21`, the inhibition is 40.1% (active). Turning to `CCCC/C(C)=N/NC(=O)NC1CCCCC1`, the inhibition is -3.36%. Next, `O=C(Nc1nnc(Cc2ccc(Cl)cc2)s1)c1cccnc1`: 10%; `C/C(=N\NS(=O)(=O)c1ccc(Cl)cc1)c1ccc(NC(=O)c2ccco2)cc1`: -4.17%.

With `COc1cccc(C2CC(c3ccccc3)=NN2S(=O)(=O)c2ccccc2)c1OC` (stereo not drawn), the inhibition is -7.74%. For `CCC(C(=O)NC(C)(C)C)n1c(-c2ccccc2)nc2ccccc21` (stereo not drawn), the inhibition is 9.54%.

Turning to `Cc1cn(C2C=CC(CO)O2)c(=O)[nH]c1=O` (stereo not drawn), the inhibition was 6.6%. Regarding `CCS(=O)(=O)Nc1ccc(C2=NN(S(=O)(=O)c3ccc(F)cc3)C(c3ccco3)C2)cc1` (stereo not drawn), the inhibition was 29.4% (active). Turning to `CCN(CC)CCNS(=O)(=O)c1ccc(/C=C/C(=O)O)cc1`, the inhibition was 4.35%. In the case of `Cc1cccc(NC(=O)c2ccc(OCC(=O)NCc3ccccc3)cc2)c1C`, the inhibition was -5.25%. Next, `O=C1/C(=C\c2ccc([N+](=O)[O-])cc2)CS(=O)(=O)C/C1=C/c1ccc([N+](=O)[O-])cc1`: 76.2% (active); `Cc1ccc(CC(=O)N(C)CC(=O)N(CC(C)C)c2c(N)n(CC(C)C)c(=O)[nH]c2=O)cc1C`: -2.36%; `O=C(NC1CCN(S(=O)(=O)c2ccc(F)cc2)CC1)c1ccccc1`: 4.55%.
